In all, about 1,500 compounds were measured (“Inhibition index”: median about 0.17, highest 2% from about 1.3 on). Shown is part of a subset that was picked to be rich in the highest values.
test system: SARS-CoV-2; assay: Inhibition of cell viability relative to arbidol control (inhibition index > 1 indicates higher activity) measured by fluorescence (OD590nm) in Vero E6 cells infected with SARS-CoV-2 (strain BavPat1) at MOI 0.002 after 72hrs; format: functional, Chlorocebus sabaeus, Vero C1008

Compared with `Clc1cc(Cl)c(OCC#CI)cc1Cl` [HALOPROGIN], `Clc1ccc(CCC(Cn2ccnc2)Sc2c(Cl)cccc2Cl)cc1.O=[N+]([O-])O` (stereo not given) [BUTOCONAZOLE NITRATE] is lower in Inhibition index: -0.09794 for the first, -0.1062 for the second.

First: CC(=O)[C@H]1CC[C@H]2[C@@H]3CC[C@H]4C[C@H](O)CC[C@]4(C)[C@H]3C(=O)C[C@]12C [ALFAXALONE]
Second: CC(=O)[C@H]1CC[C@H]2[C@@H]3C=CC4=CC(=O)CC[C@@]4(C)[C@@H]3CC[C@]12C [DYDROGESTERONE]
The Inhibition index of the first is higher: 0.7131 for the first, 0.5447 for the second.

Compared with `CC(=O)OCC(=O)[C@@]12N=C(C)O[C@@H]1C[C@H]1[C@@H]3CCC4=CC(=O)C=C[C@]4(C)[C@H]3[C@@H](O)C[C@@]12C` [DEFLAZACORT], `CC1(C)O[C@@H]2C[C@H]3[C@@H]4CCC5=CC(=O)C=C[C@]5(C)[C@H]4[C@@H](O)C[C@]3(C)[C@]2(C(=O)CO)O1` [DESONIDE] is higher in Inhibition index: 0.4333 for the first, 1.58 for the second.

Compared with `CC(C)(C)NC(=O)[C@H]1CC[C@H]2[C@@H]3CC[C@H]4NC(=O)C=C[C@]4(C)[C@H]3CC[C@]12C` [FINASTERIDE], `C[C@]12C=CC(=O)C=C1CC[C@@H]1[C@@H]2[C@@H](O)C[C@@]2(C)[C@H]1CC[C@]2(O)C(=O)CO` [PREDNISOLONE] is higher in Inhibition index: 0.2658 for the first, 0.3132 for the second.

Going from `Cc1[nH]cnc1CN1CCc2c(c3ccccc3n2C)C1=O.Cl` [ALOSETRON HYDROCHLORIDE] to `Cc1nccn1CC1CCc2c(c3ccccc3n2C)C1=O.Cl` (stereo not given), the Inhibition index rises from 0.152 to 1.665.

Compared with `CN(C)CCC(c1ccccc1)c1ccccn1.O=C(O)/C=C\C(=O)O` (stereo not given) [PHENIRAMINE MALEATE], `CN(C)CCC(c1ccc(Br)cc1)c1ccccn1.O=C(O)/C=C\C(=O)O` (stereo not given) [BROMPHENIRAMINE MALEATE] is higher in Inhibition index: 0.01395 for the first, 0.3833 for the second.

Going from `O=C(O[C@H]1C[N+]2(CCCOc3ccccc3)CCC1CC2)C(O)(c1cccs1)c1cccs1.[Br-]` [ACLIDINIUM BROMIDE] to `CC(COc1ccccc1)NC(C)C(O)c1ccc(O)cc1.Cl` (stereo not given) [ISOXSUPRINE HYDROCHLORIDE], the Inhibition index falls from 0.1807 to -0.02068.

Compared with `CC1(C)S[C@@H]2[C@H](NC(=O)[C@H](NC(=O)N3CCNC3=O)c3ccccc3)C(=O)N2[C@H]1C(=O)[O-].[Na+]` [AZLOCILLIN SODIUM], `CC1(C)S[C@@H]2[C@H](NC(=O)C(C(=O)O)c3ccsc3)C(=O)N2[C@H]1C(=O)[O-].[Na+]` (stereo not given in full) is higher in Inhibition index: 0.01854 for the first, 0.09416 for the second.

Compared with `CC(C)(CO)[C@@H](O)C(=O)NCCCC(=O)O.CC(C)(CO)[C@@H](O)C(=O)NCCCC(=O)O.[Ca+2]`, `CC(C)NC[C@@H](O)c1ccc(O)c(O)c1.O=C(O)C(O)C(O)C(=O)O` is higher in Inhibition index: 0.08003 for the first, 0.1733 for the second.

Compared with `CC(C)NNC(=O)c1ccncc1.O=P(O)(O)O` [IPRONIAZID PHOSPHATE], `CC1(C)S[C@@H]2[C@H](NC(=O)[C@H](N)c3ccc(O)cc3)C(=O)N2[C@H]1C(=O)O` [AMOXICILLIN] is higher in Inhibition index: 0.02671 for the first, 0.1371 for the second.

Compared with `Cl.Cl.NCCc1cc[nH]n1`, `CCOC(=O)NNc1nncc2ccccc12.Cl` [TODRALAZINE HYDROCHLORIDE] is lower in Inhibition index: 0.03591 for the first, -0.005099 for the second.

First: CC12CC3CC(C)(C1)CC(N)(C3)C2.Cl [MEMANTINE HYDROCHLORIDE]
Second: C#C[C@]1(O)CC[C@H]2[C@@H]3[C@H](C)CC4=C(CCC(=O)C4)[C@H]3CC[C@@]21C [TIBOLONE]
The Inhibition index of the first is higher: 0.5095 for the first, 0.3794 for the second.

Compared with `O=C(NC1CCN(CCCCC2(C(=O)NCC(F)(F)F)c3ccccc3-c3ccccc32)CC1)c1ccccc1-c1ccc(C(F)(F)F)cc1` [LOMITAPIDE], `CCOc1nc2cccc(C(=O)O)c2n1Cc1ccc(-c2ccccc2-c2nnn[nH]2)cc1` is higher in Inhibition index: -0.295 for the first, 1.166 for the second.

First: CC(C)(C)NC[C@H](O)COc1cccc2c1CCCC2=O.Cl [LEVOBUNOLOL HYDROCHLORIDE]
Second: C=CCc1ccccc1OCC(O)CNC(C)C.Cl (stereo not given) [ALPRENOLOL HYDROCHLORIDE]
The Inhibition index of the first is higher: 0.5259 for the first, 0.02886 for the second.

Compared with `CN(C)CCC=C1c2ccccc2C=Cc2ccccc21.Cl` [CYCLOBENZAPRINE HYDROCHLORIDE], `CN(C)CCc1c[nH]c2ccc(Cn3cncn3)cc12.O=C(O)c1ccccc1` [RIZATRIPTAN BENZOATE] is higher in Inhibition index: 0.6333 for the first, 0.7991 for the second.

Going from `CO/N=C(\C(=O)N[C@@H]1C(=O)N2C(C(=O)OC(C)OC(C)=O)=C(COC(N)=O)CS[C@H]12)c1ccco1` (stereo not given in full) [CEFUROXIME AXETIL] to `CC(=O)OCC1=C(C(=O)[O-])N2C(=O)[C@@H](NC(=O)Cc3cccs3)[C@H]2SC1.[Na+]` [CEPHALOTHIN SODIUM], the Inhibition index falls from 0.1456 to 0.1149.

Compared with `Cl.O=C1CC2(CCCC2)CC(=O)N1CCCCN1CCN(c2ncccn2)CC1` [BUSPIRONE HYDROCHLORIDE], `Cl.Cl.Fc1ccc(C(OCCN2CCN(CCCc3ccccc3)CC2)c2ccc(F)cc2)cc1` is lower in Inhibition index: 1.176 for the first, -0.1375 for the second.

Compared with `CN(C)CCCSC(=N)N.Cl.Cl`, `CN(C)C(=N)NC(=N)N.Cl` [METFORMIN HYDROCHLORIDE] is lower in Inhibition index: 1.382 for the first, 0.00269 for the second.

First: Nc1ncnc2c1ncn2[C@@H]1O[C@H](COP(=O)(O)O)[C@@H](O)[C@H]1O.O
Second: CCOC(=O)C1=C[C@@H](OC(CC)CC)[C@H](NC(C)=O)[C@@H](N)C1.O=P(O)(O)O [OSELTAMIVIR PHOSPHATE]
The Inhibition index of the first is higher: 0.1161 for the first, -0.01747 for the second.

Going from `CC#C[C@]1(O)CC[C@H]2[C@@H]3CCC4=CC(=O)CCC4=C3[C@@H](c3ccc(N(C)C)cc3)C[C@@]21C` [MIFEPRISTONE] to `C[C@]12CCC3=C4CCC(=O)C=C4CC[C@H]3[C@@H]1CC[C@@]2(O)CC#N` [DIENOGEST], the Inhibition index rises from 0.1807 to 0.1822.

Compared with `CC1(C)S[C@@H]2[C@H](NC(=O)[C@H](N)c3ccccc3)C(=O)N2[C@H]1C(=O)OC1OC(=O)c2ccccc21.Cl` (stereo not given in full) [TALAMPICILLIN HYDROCHLORIDE], `CC(CCc1ccccc1)NCC(O)c1ccc(O)c(C(N)=O)c1.Cl` (stereo not given) [LABETALOL HYDROCHLORIDE] is lower in Inhibition index: 0.5053 for the first, 0.3584 for the second.

Going from `Br.COc1ccc2c3c1O[C@H]1C[C@@H](O)C=C[C@@]31CCN(C)C2` [GALANTAMINE HYDROBROMIDE] to `CCCC1O[C@@H]2C[C@H]3[C@@H]4CCC5=CC(=O)C=C[C@]5(C)[C@H]4[C@@H](O)C[C@]3(C)[C@]2(C(=O)CO)O1` (stereo not given in full) [BUDESONIDE], the Inhibition index rises from 0.03283 to 0.726.

First: Cl.N/C(=N\C(=O)c1nc(Cl)c(N)nc1N)NCc1ccccc1 [BENZAMIL HYDROCHLORIDE]
Second: C[C@H](CCc1ccccc1)NC[C@H](O)c1ccc(O)c(C(N)=O)c1 [DILEVALOL]
The Inhibition index of the first is lower: -0.07365 for the first, 1.277 for the second.

First: CC(C)NCC(O)COc1cccc2[nH]c3ccccc3c12 (stereo not given) [CARAZOLOL]
Second: C=CCOc1ccccc1OCC(O)CNC(C)C.Cl (stereo not given) [OXPRENOLOL HYDROCHLORIDE]
The Inhibition index of the first is lower: 0.7194 for the first, 1.632 for the second.

Compared with `CC[C@H](C)C(=O)O[C@H]1C[C@H](O)C=C2C=C[C@H](C)[C@H](CC[C@@H](O)C[C@@H](O)CC(=O)O)[C@H]21` [PRAVASTATIN], `CCOC(=O)O[C@]1(C(=O)COC(=O)CC)CC[C@H]2[C@@H]3CCC4=CC(=O)C=C[C@]4(C)[C@H]3[C@@H](O)C[C@@]21C` [PREDNICARBATE] is higher in Inhibition index: 0.3233 for the first, 1.368 for the second.

Going from `C[C@@H](O)[C@H]1C(=O)N2C(C(=O)O)=C(SCCNC=N)C[C@H]12` [IMIPENEM ANHYDROUS] to `CC(NCCc1ccc(O)cc1)C(O)c1ccc(O)cc1.Cl` (stereo not given) [RITODRINE HYDROCHLORIDE], the Inhibition index rises from 0.0698 to 0.3972.

Going from `CC(C)=C/C(C)=N/Nc1nncc2ccccc12` [BUDRALAZINE] to `COCCCOc1ccnc(C[S+]([O-])c2nc3ccccc3[nH]2)c1C.[Na+]` (stereo not given), the Inhibition index falls from 1.549 to 0.5892.

Going from `CCc1c(C)[nH]c2c1C(=O)C(CN1CCOCC1)CC2.Cl` (stereo not given) [MOLINDONE HYDROCHLORIDE] to `CCOC(=O)O[C@]1(C(=O)OCCl)CC[C@H]2[C@@H]3CCC4=CC(=O)C=C[C@]4(C)[C@H]3[C@@H](O)C[C@@]21C` [LOTEPREDNOL ETABONATE], the Inhibition index rises from 0.4807 to 0.5857.

Compared with `CN[C@H](CC(C)C)C(=O)N[C@H]1C(=O)N[C@@H](CC(N)=O)C(=O)N[C@H]2C(=O)N[C@H]3C(=O)N[C@H](C(=O)N[C@H](C(=O)O)c4cc(O)cc(O)c4-c4cc3ccc4O)[C@H](O)c3ccc(c(Cl)c3)Oc3cc2cc(c3O[C@@H]2O[C@H](CO)[C@@H](O)[C@H](O)[C@H]2O[C@H]2C[C@](C)(N)[C@H](O)[C@H](C)O2)Oc2ccc(cc2Cl)[C@H]1O.Cl`, `C[C@H]1O[C@H](O[C@H]2[C@H](O)[C@@H](O)[C@@H](O[C@H]3[C@H](O)[C@@H](O)C(O)O[C@@H]3CO)O[C@@H]2CO)[C@H](O)[C@@H](O)[C@@H]1N[C@H]1C=C(CO)[C@@H](O)[C@H](O)[C@H]1O` (stereo not given in full) [ACARBOSE] is lower in Inhibition index: 0.05858 for the first, 0.004156 for the second.

First: CC(CCc1ccccc1)NC(C)C(O)c1ccc(O)cc1 (stereo not given) [NYLIDRIN]
Second: CC1(C)O[C@@H]2C[C@H]3[C@@H]4C[C@H](F)C5=CC(=O)C=C[C@]5(C)[C@H]4[C@@H](O)C[C@]3(C)[C@]2(C(=O)CO)O1 [FLUNISOLIDE]
The Inhibition index of the first is higher: 1.263 for the first, 0.0848 for the second.
